Experimental data taken from PubChem BioAssay AID1220 (Sanford-Burnham Center for Chemical Genomics, 2008).
Among all 190,000 compounds or so, about 1,300 (0.68%) were called active. No stated cut-off is given here; in the data, active means inhibition above about 50%; inactive means the rest. For the sample, actives were picked, then their nearest neighbours and some compounds at random.

The compounds below were run against Mannose-6-phosphate isomerase (Homo sapiens) (UniProt P34949) (assay: MPI inhibition at elevated mannose 6-phosphate – biochemical, fluorescence intensity, high mannose 6-phosphate, primary screen (AID 1220)). Conditions: recombinant PMI enzyme, coupled fluorescence intensity; at 20 µM; active compounds read high.
Sequence of Mannose-6-phosphate isomerase (Homo sapiens) (P34949 whole entry, looked up): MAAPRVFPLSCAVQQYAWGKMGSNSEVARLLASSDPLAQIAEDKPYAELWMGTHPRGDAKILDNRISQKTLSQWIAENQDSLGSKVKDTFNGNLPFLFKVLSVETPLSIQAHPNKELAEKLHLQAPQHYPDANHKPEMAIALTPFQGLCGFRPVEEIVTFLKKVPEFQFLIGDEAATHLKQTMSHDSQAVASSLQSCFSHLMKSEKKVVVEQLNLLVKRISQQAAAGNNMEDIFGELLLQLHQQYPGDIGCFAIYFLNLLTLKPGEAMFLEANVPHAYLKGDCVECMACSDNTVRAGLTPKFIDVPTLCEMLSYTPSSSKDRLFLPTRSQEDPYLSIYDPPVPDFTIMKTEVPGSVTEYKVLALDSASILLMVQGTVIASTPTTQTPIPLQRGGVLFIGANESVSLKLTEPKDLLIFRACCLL

Compound	inhibition
CC(NCc1ccccc1Cl)C(O)c1ccccc1 (stereo not drawn)	-3.1% (inactive)
COc1ccc(N=Cc2c(O)n(Cc3cccs3)c(=O)[nH]c2=O)cc1	0.9% (inactive)
CC(C)CCNC(=O)c1c(N)n(Cc2ccc3c(c2)OCO3)c2nc3ccccc3nc12	41.6% (inactive)
CCSc1cc(C2C(C#N)=C(N)Oc3n[nH]c(C)c32)c(C)o1 (stereo not drawn)	-0.6% (inactive)
CC(C)CCOC(=O)c1c(N)n(CC2CCCO2)c2nc3ccccc3nc12 (stereo not drawn)	5.9% (inactive)
O=C(c1ccccc1)c1ccc(N=Nc2c(O)[nH]c(=O)[nH]c2=O)cc1	-8.7% (inactive)
CN1CCN(c2ccc(F)cc2N)CC1	-0.9% (inactive)
COc1ccc(OC)c(N2C(=O)NC(=O)C3(Cc4cc(C)ccc4N(C)C3)C2=O)c1 (stereo not drawn)	-2.8% (inactive)
CC(C)CCNC(=O)c1c(N)n(CC2CCCO2)c2nc3ccccc3nc12 (stereo not drawn)	23.9% (inactive)
CCN(CC)CC(O)c1ccc(C2CCCC2)cc1 (stereo not drawn)	-5.5% (inactive)
Cc1cc(C=O)c(C)n1CC1CCCO1 (stereo not drawn)	-8.4% (inactive)
CC(=O)c1ccc2c(c1)C1C(Cl)C(Sc3ccccc3[N+](=O)[O-])CC1C(C(=O)O)N2 (stereo not drawn)	-51.9% (inactive)
O=C1c2ccccc2C(=O)N1Cc1nc2ccccc2c(=O)n1-c1ccc(Br)cn1	-1.8% (inactive)
CCN(CC)CCCN=C(C)c1c(O)n(C2CCCCC2)c(=O)[nH]c1=O	-9.1% (inactive)
O=[N+]([O-])c1ccc(N2CCOCC2)c2ccncc12	55.8% (active)
CN1C(=O)C(=Cc2ccccc2OCc2ccccc2Cl)C(=O)N(C)C1=O	-9.8% (inactive)
O[C@H]1C2CCC1C(N1CCCCC1)CC2 (stereo partly drawn)	5.7% (inactive)
CCCCn1c(N)c(C(=O)NCCN2CCOCC2)c2nc3ccccc3nc21	48.6% (inactive)
COc1ccc(OP(=O)(Nc2ccccc2)Nc2ccccc2)cc1	-14.6% (inactive)
CC(=O)c1ccc2c(c1)C1C(Cl)C(Sc3ccccc3[N+](=O)[O-])CC1C(c1ccccc1)N2 (stereo not drawn)	-67.2% (inactive)
O=c1[nH]c(=S)n(Cc2ccc(F)cc2)c(O)c1C=NCC1CCCO1 (stereo not drawn)	6.1% (inactive)
C=CCn1c(O)c(C(CC)=Nc2ccccc2NC(C)=O)c(=O)[nH]c1=O	0.5% (inactive)
NC(=O)c1ccc(N=Nc2c(O)[nH]c(=O)[nH]c2=O)cc1	2.6% (inactive)
CC(C)OCCCNC(=O)c1c(N)n(CC2CCCO2)c2nc3ccccc3nc12 (stereo not drawn)	22.1% (inactive)
COC(=O)c1c(N)n(Cc2ccc(OC)cc2)c2nc3ccccc3nc12	0.2% (inactive)

Compound	inhibition
Cc1cc2c(C(C)C)c(O)c(O)c(C=O)c2c(O)c1-c1c(C)cc2c(C(C)C)c(O)c(O)c(C=O)c2c1O	51.4% (active)
C[N+](C)(C)c1ccccc1	10.3% (inactive)
CCC[N+]12CCC(CC1)C(=C(c1ccccc1)c1ccccc1)C2	5.9% (inactive)
CCCCn1c(NS(=O)(=O)c2ccc(C)cc2)c(C(=O)OCC)c2nc3ccccc3nc21	52.3% (active)
O=C1/C(=C\c2ccc3c(c2)OCO3)N2CCC1CC2	5.7% (inactive)
CN1CCN(S(=O)(=O)c2cnc(Cl)c(Br)c2)CC1	10.5% (inactive)
O=C1/C(=C\c2cc3c(cc2Br)OCO3)N2CCC1CC2	19.8% (inactive)
CCCCn1c(N)c(C(=O)OCC2CCCO2)c2nc3ccccc3nc21 (stereo not drawn)	12% (inactive)
O=C1C2CCN(CC2)C1Cc1ccc(OCc2ccccc2)cc1 (stereo not drawn)	1.5% (inactive)
Oc1ccc2ccccc2c1CN1CC=C(c2ccccc2)CC1	38.8% (inactive)
O=C(N=Nc1c(O)[nH]c(=O)[nH]c1=O)C1COc2cc3ccccc3cc2O1 (stereo not drawn)	51.7% (active)
CCN1CCN(c2ccc(N)cc2)CC1	35.6% (inactive)
COc1ccc2ccc(O)c(CN3CC=C(c4ccccc4)CC3)c2c1	57.7% (active)
Cc1ccc(-c2nn(Cc3ccccc3)cc2C=O)cc1	3.6% (inactive)
O=C(CN1CCOCC1)NCC(=O)Nc1ccc(Br)cc1C(=O)c1ccccc1	-0.3% (inactive)
CN1CCN(c2ccc(N)cc2)CC1	11.3% (inactive)
CC(=O)NC1C(OC(=O)Cc2ccccc2)OC(COC(C)=O)C(OC(C)=O)C1OC(C)=O (stereo not drawn)	-6% (inactive)
COc1ccc(-c2nc3ccccc3c(=O)n2-c2cccnc2)cc1	-2.9% (inactive)
CCC(C)NC(=O)c1c(N)n(Cc2ccc3c(c2)OCO3)c2nc3ccccc3nc12 (stereo not drawn)	61.1% (active)
COc1cccc(C2CC3C(=O)C=CC2N3Cc2ccccc2)c1 (stereo not drawn)	61.2% (active)
CCOC(=O)C(NC(C)=O)C(OC(C)=O)c1cccc(N(CCCl)CCCl)c1 (stereo not drawn)	-101% (inactive)
CN(C)c1ccc(C=C(C#N)C#N)cc1	-8.3% (inactive)
Cn1ncnc2c(=O)n(C)c(=O)nc1-2	61.6% (active)
O=C(N=Nc1c(O)[nH]c(=O)[nH]c1=O)C1COc2ccccc2O1 (stereo not drawn)	56.6% (active)
Cc1cc(=O)n(-c2ccccc2)n1-c1ccccc1	-4.7% (inactive)

Compound	inhibition
O=C1/C(=C\c2cc3c(cc2Cl)OCO3)N2CCC1CC2	57.2% (active)
OCC12COC3c4ccccc4C(OC1)N32 (stereo not drawn)	5.1% (inactive)
COc1cccc(C(=O)C2CCCN(Cc3ccon3)C2)c1 (stereo not drawn)	8.8% (inactive)
Nc1c(C(=O)NC2CCCC2)c2nc3ccccc3nc2n1CC1CCCO1 (stereo not drawn)	62.2% (active)
COc1cccc(NC(=O)CN2CC(c3ccccc3)CC2=O)c1 (stereo not drawn)	-4.8% (inactive)
COc1ccc(C(=O)C2CCCN(C3CSCCSC3)C2)cc1OC (stereo not drawn)	8.3% (inactive)
CCCCCCC(=O)c1c(O)n(-c2ccccc2OC)c(=O)[nH]c1=O	-8.9% (inactive)
COc1ccc(-c2cc(=NCCC(=O)O)c3cc(C)ccc3o2)cc1	3.9% (inactive)
CCCCn1c(O)c(C(CC)=NCCN2CCOCC2)c(=O)[nH]c1=O	-61.4% (inactive)
COc1ccc(N2C(=O)NC(=O)/C(=C/c3ccc4c(c3)Cc3ccccc3-4)C2=O)cc1	-32.8% (inactive)
CCC(C)NC(=O)c1c(N)n(CC2CCCO2)c2nc3ccccc3nc12 (stereo not drawn)	64.3% (active)
Cc1cc(N2CCCC2)ccc1C=C(C#N)C#N	7.1% (inactive)
CC(C)N1CCN(c2ccc(O)cc2)CC1	65% (active)
CCOC(=O)c1c(NS(=O)(=O)c2ccccc2)n(CCCOC)c2nc3ccccc3nc12	44.9% (inactive)
CNc1cc(N2CCN(C)CC2)ccc1[N+](=O)[O-]	28.3% (inactive)
CCOC(=O)c1c(-n2c(C)cc(/C=C3\C(=O)NC(=O)N(C)C3=O)c2C)sc2c1CCCC2	12.7% (inactive)
CC(=O)c1ccc2c(c1)C1C(Cl)C(Sc3ccccc3[N+](=O)[O-])CC1C(c1ccccc1[N+](=O)[O-])N2 (stereo not drawn)	63.2% (active)
O=[N+]([O-])c1ccc(N2CCOCC2)c2cccnc12	36.9% (inactive)
O=c1[nH]c(O)c(N=Nc2ccc3c(c2)OCCO3)c(=O)[nH]1	2.6% (inactive)
CCCNC(=O)c1c(N)n(Cc2ccc3c(c2)OCO3)c2nc3ccccc3nc12	27.5% (inactive)
O=[N+]([O-])c1ccc(N2CCCC2)c2ccncc12	47.4% (inactive)
O=C1/C(=C/c2cc3c(cc2Cl)OCO3)N2CCC1CC2	51% (active)
COc1ccc(P2(=O)Nc3ccccc3N2)cc1	52.2% (active)
Cc1ccc2cc(C=C(C#N)C#N)c(Cl)nc2c1	57.1% (active)
COc1cccc(CN2CCCCC2c2cccnc2)c1 (stereo not drawn)	-2.6% (inactive)

Compound	inhibition
CC(C)CNC(=O)c1c(N)n(Cc2ccc3c(c2)OCO3)c2nc3ccccc3nc12	35.4% (inactive)
CCCNC(=O)c1c(N)n(CC2CCCO2)c2nc3ccccc3nc12 (stereo not drawn)	56.1% (active)
Nc1c(C(=O)OC2CCCCC2)c2nc3ccccc3nc2n1CC1CCCO1 (stereo not drawn)	24.9% (inactive)
COCCNC(=O)c1c(NC(=O)c2ccc(Br)o2)n(Cc2ccccc2)c2nc3ccccc3nc12	46.5% (inactive)
CC(NC(=O)Oc1ccccc1)C(c1cccs1)N1CCOCC1 (stereo not drawn)	3% (inactive)
COc1ccc(OC)c(N2Cc3ccccc3C2=N)c1	-9.9% (inactive)
CCCCn1c(NC(=O)c2ccc(Br)o2)c(C(=O)OCC)c2nc3ccccc3nc21	56.4% (active)
O=c1[nH]c(O)c(N=Nc2ccc([N+](=O)[O-])cc2)c(=O)[nH]1	-7.5% (inactive)
CCN(CC)P(=S)(c1c(C)nc2ccccn12)c1c(C)nc2ccccn12	-6.3% (inactive)
COc1ccc2c(CN3CC=C(c4ccccc4)CC3)cc(=O)oc2c1	14.2% (inactive)
CCCCNC(=O)c1c(N)n(Cc2ccc3c(c2)OCO3)c2nc3ccccc3nc12	69.1% (active)
CCn1nc(-c2cccs2)nc2c(=O)n(C)c(=O)nc1-2	8.9% (inactive)
CCCCCCn1c(N)c(C(=O)NCCN2CCOCC2)c2nc3ccccc3nc21	23.2% (inactive)
CC(C)OC(=O)c1c(N)n(CC2CCCO2)c2nc3ccccc3nc12 (stereo not drawn)	16.9% (inactive)
CCOC(=O)c1c(N)n(CCCOC(=O)c2ccco2)c2nc3ccccc3nc12	0.2% (inactive)
O=C1/C(=C/c2cc([N+](=O)[O-])ccc2Cl)N2CCC1CC2	-0.3% (inactive)
O=C1/C(=C/c2ccc3c(c2)OCO3)N2CCC1CC2	-2.8% (inactive)
CCCCn1c(NS(=O)(=O)c2ccccc2)c(C(=O)OCC)c2nc3ccccc3nc21	42.5% (inactive)
CCCCCn1c(N)c(C(=O)NCCN2CCOCC2)c2nc3ccccc3nc21	51.4% (active)
COc1ccc(NP(=O)(Nc2ccc(OC)cc2)Oc2ccccc2)cc1	-1.9% (inactive)
CCn1nc(-c2ccccc2)nc2c(=O)n(C)c(=O)nc1-2	7.6% (inactive)
O=C(CCl)NCC1CCCO1 (stereo not drawn)	0.5% (inactive)
CCn1nc(/C=C/c2ccccc2)nc2c(=O)n(C)c(=O)nc1-2	46.6% (inactive)
